Results filed as inconclusive are left out. Entries that show only a call come without a potency. Active and inactive are the calls of the source. Calls follow the shape of the dose curve; as a rule, active = well fitted curve in the direction sought with a large enough effect; inconclusive = small, poorly fitted or top-dose-only effect, or another doubt; inactive = no such curve, though single readings can be large; an effect the other way counts as inactive or inconclusive. Numbered stars: 1 amine (or outer) side, 2 acyl side, 3 side chain; on linkers, the order of the positions; unused ones are H or OH. Bridge positions count the residues as written; N and C are the ends. Square brackets hold non-standard residues; d marks the D form. Peptide text beside a SMILES is read from it. I, II: the chains in the order shown. Actinocin(9to1) = Cc1c2oc3c(C)ccc(C(=O)[*:1])c3nc-2c(C(=O)[*:2])c(N)c1=O; NMeV = CN[C@H](C(=O)O)C(C)C; Sar = CNCC(=O)O
Tests used:
[1] = qHTS of pediatric cancer cell lines to identify multiple opportunities for drug repurposing: Confirmatory screen for SJ-GBM2 cells (AID 1347116); conditions: SJ-GBM2 glioblastoma cells, viability; series mostly up to 45.9 µM; also: nearly all actives have a fitted effect of over 60% in size; also: potency is read from the fitted curve at half-maximal effect
How it was run: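 Viability measured as metabolically active cells via CellTiter-Glo luminescence following 48 hours of compound exposure, 11-point dilutions in confirmatory testing. 500-1,000 cells/well plated 5 hours before dosing; controls were DMSO and 2.3 µM bortezomib.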

[2] = qHTS of pediatric cancer cell lines to identify multiple opportunities for drug repurposing: Confirmatory screen for TC32 cells (AID 1347118); conditions: TC32 Ewing sarcoma cells viability qHTS; series mostly up to 45.9 µM;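 also: potency is read from the fitted curve at half-maximal effect; cells exposed to compound for 48 h before the read; nearly all actives have a fitted effect of over 65% in size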
How it was run: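 qHTS, TC32, 48 h drug treatment, CellTiter-Glo luminescence as a proxy for metabolically active cells; primary top concentration 46 µM (MIPE 11-pt, NPC 8-pt); confirmatory 11-pt.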

[3] = qHTS of pediatric cancer cell lines to identify multiple opportunities for drug repurposing: Confirmatory screen for control Hh wild type fibroblast cells (AID 1347121); conditions: viability qHTS; series mostly up to 45.9 µM; also: nearly all actives have a fitted effect of over 70% in size; also: potency is read from the fitted curve at half-maximal effect
How it was run: (§1)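 Cells (500-1,000/well) rested 5 h, then received compounds for 48 h; metabolically active cells were measured by CellTiter-Glo luminescence. Final concentrations spanned up to 46 µM (MIPE, 11-point) or 0.59 nM-46 µM (NPC, 8-point) in primary screens, 11-point in follow-ups.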

[4] = qHTS of pediatric cancer cell lines to identify multiple opportunities for drug repurposing: Confirmatory screen for Rh41 cells (AID 1347123); conditions: Rh41 rhabdomyosarcoma cells, viability/cytotoxicity qHTS; series mostly up to 45.9 µM;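 also: 48 h compound exposure; nearly all actives have a fitted effect of over 60% in size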; also: potency is read from the fitted curve at half-maximal effect
How it was run: as §1

[5] = qHTS of pediatric cancer cell lines to identify multiple opportunities for drug repurposing: Confirmatory screen for RD cells (AID 1347124); conditions: RD rhabdomyosarcoma cell viability; series mostly up to 45.9 µM;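 also: cells exposed to compound for 48 h before viability readout; nearly all actives have a fitted effect of over 65% in size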; also: potency is read from the fitted curve at half-maximal effect
How it was run: as §1

[6] = qHTS of pediatric cancer cell lines to identify multiple opportunities for drug repurposing: Confirmatory screen for Rh18 cells (AID 1347125); conditions: Rh18 rhabdomyosarcoma cells, viability; series mostly up to 45.9 µM; also: nearly all actives have a fitted effect of over 55% in size; also: potency is read from the fitted curve at half-maximal effect
How it was run: as §1

[7] = qHTS of pediatric cancer cell lines to identify multiple opportunities for drug repurposing: Confirmatory screen for Rh30 cells (AID 1347126); conditions: Rh30 rhabdomyosarcoma cell viability; series mostly up to 45.9 µM; also: nearly all actives have a fitted effect of over 55% in size; also: potency is read from the fitted curve at half-maximal effect
How it was run: as §1

[8] = qHTS of pediatric cancer cell lines to identify multiple opportunities for drug repurposing: Confirmatory screen for OHS-50 cells (AID 1347128); conditions: OHS-50 osteosarcoma cells viability; series mostly up to 45.9 µM;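 also: compound exposure lasted 48 h at 37 degrees C; nearly all actives have a fitted effect of over 55% in size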; also: potency is read from the fitted curve at half-maximal effect
How it was run: as §1

[9] = system: Zika virus NS2B-NS3 protease; experiment: Primary screen GU AMC qHTS for Zika virus inhibitors (AID 1347154); conditions: Zika NS2B-NS3 unlinked protease, AMC fluorogenic substrate; series mostly up to 54.1 µM; also: nearly all actives have a fitted effect of over 70% in size
How it was run: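 Fluorogenic AMC-substrate cleavage by noncovalent NS2B-NS3 protease complex (25 nM, pH 8.0 Tris buffer with Tween 20) followed for 15 minutes at room temperature (~20% conversion). Percent inhibition from ex340/em450 signal change, fitted by 4-parameter Hill equation.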

[10] = qHTS of pediatric cancer cell lines to identify multiple opportunities for drug repurposing: Confirmatory screen for BT-37 cells (AID 1347117); conditions: BT-37 pediatric cancer cells, viability; series mostly up to 45.9 µM; also: nearly all actives have a fitted effect of over 55% in size; also: potency is read from the fitted curve at half-maximal effect
How it was run: as §1

[11] = qHTS of pediatric cancer cell lines to identify multiple opportunities for drug repurposing: Confirmatory screen for MG 63 (6-TG R) cells (AID 1347119); conditions: MG-63 (6-TG resistant) osteosarcoma viability; series mostly up to 45.9 µM; also: nearly all actives have a fitted effect of over 55% in size; also: potency is read from the fitted curve at half-maximal effect
How it was run: as §1

[12] = qHTS of pediatric cancer cell lines to identify multiple opportunities for drug repurposing: Confirmatory screen for U-2 OS cells (AID 1347122); conditions: U-2 OS osteosarcoma cell viability; series mostly up to 45.9 µM; also: nearly all actives have a fitted effect of over 65% in size; also: potency is read from the fitted curve at half-maximal effect
How it was run: as §1

[13] = qHTS of pediatric cancer cell lines to identify multiple opportunities for drug repurposing: Confirmatory screen for SK-N-SH cells (AID 1347129); conditions: SK-N-SH neuroblastoma cell viability; series mostly up to 46.1 µM;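 also: cells exposed to compound for 48 h before viability read; nearly all actives have a fitted effect of over 60% in size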; also: potency is read from the fitted curve at half-maximal effect
How it was run: as §1

[14] = system: Zika virus NS2B-NS3 protease (unlinked); experiment: Optimization of GU AMC qHTS for Zika virus inhibitors: Unlinked NS2B-NS3 protease assay (AID 1347151); conditions: recombinant ZIKV NS2B-NS3 protease, fluorogenic AMC substrate; series mostly up to 52.5 µM; also: potency is read from the fitted curve at half-maximal effect; nearly all actives have a fitted effect of over 80% in size
How it was run: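 Noncovalent complex of NS2B hydrophilic domain and NS3 protease domain, 25 nM final, in 10 mM Tris-HCl pH 8.0, 0.01% Tween 20. AMC fluorescence change over 15 min at room temperature was fitted to a 4-parameter Hill equation.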

[15] = system: Zika virus NS2B-NS3 protease (linked construct); experiment: Confirmatory screen NINDS AMC qHTS for Zika virus inhibitors (AID 1347152); conditions: Purified linked NS2B-NS3, AMC substrate fluorescence; series mostly up to 56.6 µM;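 also: AMC fluorescence gain from cleaved Bz-Nle-KRR-AMC substrate over 15 min; top concentration of the series differs between compounds; nearly all actives have a fitted effect of over 70% in size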
How it was run: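 Purified NS2B-NS3 protease with NS2B hydrophilic domain linked to NS3 protease domain by flexible linker, 1 nM final in 10 mM Tris-HCl pH 8.0, 0.01% Tween 20. Compounds preincubated 15 min, room temperature; Bz-Nle-KRR-AMC 10 microM (Km 18.3 µM); 15-min fluorescence change, 4-parameter Hill fit.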

[16] = system: Zika virus NS2B-NS3 protease (unlinked complex); experiment: Confirmatory screen GU AMC qHTS for Zika virus inhibitors (AID 1347153); conditions: Recombinant NS2B-NS3 protease, AMC substrate fluorescence; series mostly up to 57.1 µM; also: nearly all actives have a fitted effect of over 70% in size
How it was run: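 Fluorescence change (ex 340/em 450 nm) over 15 min, ~20% substrate conversion, normalized to no-inhibitor and no-enzyme controls, then Hill-fitted. Unlinked protease at 25 nM; AMC peptide 10 µM.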

[17] = target: Furin (Homo sapiens) (UniProt P09958); experiment: Furin counterscreen qHTS for Zika virus inhibitors (AID 1347149); conditions: furin enzymatic counterscreen, fluorogenic substrate; series mostly up to 57.5 µM
How it was run: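 Counterscreen measures cleavage of 2 microM BOC-RVRR-AMC, below its ~15 microM Km, by 5 nM full-length human furin at pH 7.0 after a 15-min compound preincubation. Inhibition derives from the 15-min fluorescence increase at 37C.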

[18] = ZIKV-mCherry secondary qHTS for Zika virus inhibitors (AID 1347158); conditions: Vero cells, ZIKV-mCherry infection imaging, 48-72 h; series mostly up to 32.6 µM; also: top concentration of the series differs between compounds
How it was run: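 This orthogonal imaging screen measured ZIKV-mCherry infection of Vero cells exposed to compound, MOI 1, 48-72 h. Percent infection came from segmented nuclei scored mCherry-positive above 3 SD of negative controls.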

Furin (Homo sapiens), sequence (P09958 whole entry, looked up): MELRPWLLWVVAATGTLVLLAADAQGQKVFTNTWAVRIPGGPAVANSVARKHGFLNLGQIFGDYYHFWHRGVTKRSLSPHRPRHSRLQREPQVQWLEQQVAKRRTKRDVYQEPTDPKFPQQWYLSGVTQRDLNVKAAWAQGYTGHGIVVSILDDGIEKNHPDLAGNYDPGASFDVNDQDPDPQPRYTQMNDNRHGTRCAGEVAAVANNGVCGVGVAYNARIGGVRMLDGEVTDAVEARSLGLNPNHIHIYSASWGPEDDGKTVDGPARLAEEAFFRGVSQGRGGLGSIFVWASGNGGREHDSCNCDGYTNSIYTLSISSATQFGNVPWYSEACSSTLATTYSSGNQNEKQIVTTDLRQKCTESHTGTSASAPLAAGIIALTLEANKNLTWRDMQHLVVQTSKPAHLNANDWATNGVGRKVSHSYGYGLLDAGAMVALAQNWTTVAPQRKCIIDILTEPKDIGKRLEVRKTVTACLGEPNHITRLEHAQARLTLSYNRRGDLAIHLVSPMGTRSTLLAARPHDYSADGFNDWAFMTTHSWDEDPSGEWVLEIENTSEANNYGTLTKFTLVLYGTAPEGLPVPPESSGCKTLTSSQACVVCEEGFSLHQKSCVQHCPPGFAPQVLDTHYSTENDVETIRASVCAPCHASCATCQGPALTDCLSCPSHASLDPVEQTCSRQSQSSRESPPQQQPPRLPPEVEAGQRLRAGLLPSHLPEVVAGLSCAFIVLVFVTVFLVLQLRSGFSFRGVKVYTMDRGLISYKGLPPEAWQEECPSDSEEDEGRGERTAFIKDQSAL

Structure (SMILES) | Potency [1] | Potency [2] | Potency [3] | Potency [4] | Potency [5] | Potency [6] | Potency [7] | Potency [8] | Potency [9] | Potency [10] | Potency [11] | Potency [12] | Potency [13] | Potency [14] | Potency [15] | Potency [16] | Potency [17] | Potency [18]
CC(=O)Oc1ccc2c(c1)CC[C@@H]1[C@@H]2CC[C@]2(C)[C@@H](O)CC[C@@H]12 | inactive | 6.57 µM (active) | inactive | inactive | inactive | inactive | inactive | inactive | inactive |  |  |  |  |  |  |  |  | 
Cc1c2oc3c(C)ccc(C(=O)N[C@@H]4C(=O)N[C@H](C(C)C)C(=O)N5CCC[C@H]5C(=O)N(C)CC(=O)N(C)[C@@H](C(C)C)C(=O)O[C@@H]4C)c3nc-2c(C(=O)N[C@@H]2C(=O)N[C@H](C(C)C)C(=O)N3CCC[C@H]3C(=O)N(C)CC(=O)N(C)[C@@H](C(C)C)C(=O)O[C@@H]2C)c(N)c1=O (I: T[dV]P[Sar][NMeV] / II: T[dV]P[Sar][NMeV]; ester I:1-I:C, II:1-II:C; linker I:N-II:N via Actinocin(9to1)) | 26.1 nM (active) | 0.0093 µM (active) | inactive | 0.0147 µM (active) |  |  | inactive | 0.0293 µM (active) |  | 0.0023 µM (active) | 32.9 nM (active) | 369 nM (active) | 0.0118 µM (active) | 27.1 µM (active) | inactive | inactive |  | 
CC1(C)O[C@@H]2C[C@H]3[C@@H]4C[C@H](F)C5=CC(=O)CC[C@]5(C)[C@H]4[C@@H](O)C[C@]3(C)[C@]2(C(=O)CO)O1 | inactive |  | inactive | inactive | inactive | inactive |  | inactive | inactive | inactive | inactive | inactive | inactive |  |  |  |  | 
CCCCC(CC)CN=C(N)NC(N)=NCCCCCCN=C(N)NC(N)=NCC(CC)CCCC (configuration not stated) | 1170 nM (active) | 8.27 µM (active) | 2.93 µM (active) | 7.37 µM (active) | 1.04 µM (active) | 13.1 µM (active) | 1.47 µM (active) | 13.1 µM (active) |  | 8.27 µM (active) | 2930 nM (active) | 4650 nM (active) | 11.8 µM (active) |  |  |  | 21.5 µM (active) | inactive
